Reference: PubChem BioAssay AID372 (MTDP, 2006)
About 770 (0.77%) of roughly 100,000 compounds were called active. Rule as the data show it: active = inhibition above about 50%; inactive = the rest. The entries come from a sample that favours actives as a whole.

Biological target: Gag-Pol polyprotein (Human immunodeficiency virus type 1 group M subtype B (isolate HXB2)) (UniProt P04585)
Experiment: RNase H inhibition, HIV 1 Gag Pol polyprotein, FRET biochemical assay, screening (AID 372)
Conditions: HIV-1 RT RNase H, FRET RNA/DNA substrate fluorescence; at 10 µM; hits give high values

SMILES | inhibition
COC(=O)c1ccc(-c2ccc(/C=C3\SC(=O)N(c4ccccc4)C3=O)o2)cc1 | 57% (active)
CCOc1cc(C=C2C(=O)NC(=O)NC2=O)ccc1OC(=O)c1cccc2ccccc12 | 56% (active)
COc1cc(/C=C/C(=O)c2c(-c3ccccc3)c3cc(Br)ccc3[nH]c2=O)cc(OC)c1OC | 0% (inactive)
COc1ccc(OC)c(C2NC(=S)NC(C)=C2C(=O)OCCc2ccccc2)c1 (stereo not drawn) | 21% (inactive)
COc1ccc(C2NC(=O)NC(C)=C2C(=O)OCC(Cl)(Cl)Cl)cc1OC (stereo not drawn) | 2% (inactive)
CC(=O)NC(c1ccccc1)C1C(=O)N(c2ccccc2)N=C1C (stereo not drawn) | 4% (inactive)
NC(=O)c1c(NC(=O)c2ccc(S(=O)(=O)N3CCCCC3)cc2)sc2c1CCCC2 | 53% (active)
CCOc1ccc(/C=C(/C#N)c2nc3ccccc3[nH]2)cc1OC | 0% (inactive)
Cc1oc2c(O)c(O)ccc2c(=O)c1-c1ccccc1Cl | 52% (active)
Cc1cc(Br)c(-c2ccc(/C=C3/NC(=S)NC3=O)o2)cc1C | 24% (inactive)
CS(=O)(=O)N(CC(O)Cn1c2ccccc2c2ccccc21)c1ccc(Br)cc1 (stereo not drawn) | 1% (inactive)
N=C1/C(=C/c2ccc(-c3ccc(Cl)cc3Cl)o2)C(=O)N=C2SC(c3ccccc3)=NN12 | 2% (inactive)
COc1cccc(/C=C2\N=C(c3cccs3)OC2=O)c1OC | 8% (inactive)
CC1(C)Cc2cc3c(=O)[nH]c(=S)[nH]c3nc2CO1 | 0% (inactive)
Cc1ccc2oc(-c3cc(NC(=O)c4ccc(I)cc4)ccc3O)nc2c1 | 10% (inactive)
CC(C)c1ccccc1OCCCN1CCCCC1 | 56% (active)
Cc1cc2nn(-c3ccccc3)nc2cc1NC(=O)/C=C/c1ccc(Cl)cc1 | 54% (active)
COc1ccc(NC(=O)c2c(-c3c(Cl)cccc3Cl)noc2C)c([N+](=O)[O-])c1 | 1% (inactive)
COc1cc(/C=C2\SC(=S)NC2=O)ccc1OCCOc1ccccc1Cl | 51% (active)
COc1ccc(OC)c(NC(=O)C(=O)NCc2ccncc2)c1 | 26% (inactive)
Cc1ccc(N2NC(=O)/C(=C/c3ccc(O)c(O)c3)C2=O)cc1C | 52% (active)
Cc1ccc(C)c(NS(=O)(=O)c2cc(Cl)ccc2Cl)c1 | 47% (inactive)
O=C1c2ccccc2C(=O)N1CC(O)Cn1c2ccc(Br)cc2c2cc(Br)ccc21 (stereo not drawn) | 16% (inactive)
CC1=C(C(=O)OC2CCCC2)C(c2ccccc2Cl)NC(=O)N1C (stereo not drawn) | 5% (inactive)
CCOc1ccc(NC(=S)NC(=O)/C=C/c2ccc(OC)cc2)c([N+](=O)[O-])c1 | 60% (active)

SMILES | inhibition
CCOc1ccccc1N(CC(=O)Nc1cccc(Br)c1)S(C)(=O)=O | 16% (inactive)
Cc1cc(C)nc(SCC(=O)c2ccc(O)c(O)c2)n1 | 74% (active)
O=C(NC(=S)Nc1cccc(-c2nc3ncccc3o2)c1)c1cccc(Cl)c1 | 23% (inactive)
O=C(Nc1nnc(Cc2ccc(Cl)cc2)s1)Nc1ccc(Cl)cc1Cl | 37% (inactive)
O=c1[nH]c2ccccc2c(O)c1-c1ccccc1[N+](=O)[O-] | 1% (inactive)
COc1cccc(C(=O)Nc2ccc(O)c(-c3nc4cc(C)ccc4o3)c2)c1 | 5% (inactive)
CC(C)=NNC(=O)C(=O)Nc1cccc(Cl)c1 | 10% (inactive)
COc1ccc(/C=C(\C#N)c2ccc(Cl)cc2)cc1OC | 20% (inactive)
CCOc1ccc(/C=C(/C#N)c2ccc(Cl)cc2)cc1Cl | 54% (active)
COc1cc(/C=N/NC(=O)COc2ccc(C(C)(C)CC(C)(C)C)cc2[N+](=O)[O-])ccc1OC(=O)c1ccc([N+](=O)[O-])cc1 | 28% (inactive)
CC/C(=C1\C(=O)N(c2nc3ccccc3s2)N=C1C(F)(F)F)N1CCCCC1 | 5% (inactive)
Cc1ccc2nc(/C(C#N)=C/c3ccc(-c4cc([N+](=O)[O-])ccc4O)o3)[nH]c2c1 | 6% (inactive)
CC1=C(C(=O)Nc2ccc(Br)cc2)C(c2ccc(C)cc2)NC(=S)N1 (stereo not drawn) | 57% (active)
CCN(CC)c1nc2c(s1)C(=O)CC(C)(C)C2 | 0% (inactive)
CCOc1ccc(N2C(=O)CSC2=S)cc1 | 0% (inactive)
O=C(NCc1cccnc1)c1cnn2c(C(F)(F)F)cc(-c3ccc4c(c3)OCO4)nc12 | 11% (inactive)
COC(=O)c1sc(NC(=O)C2CC3CCC2C3)c(C(N)=O)c1C (stereo not drawn) | 11% (inactive)
O=C1C=CC(=NS(=O)(=O)c2cc(Cl)ccc2Cl)C=C1 | 46% (inactive)
CCOc1cc(C=C2C(=O)NC(=O)NC2=O)ccc1OCc1cccc2ccccc12 | 43% (inactive)
O=C1NC(=O)C(=Cc2ccccc2OCc2ccccc2F)C(=O)N1 | 4% (inactive)
COc1ccc(-c2ccc(/C=N/n3cnnc3)o2)c([N+](=O)[O-])c1 | 14% (inactive)
CCN(CC)C(=O)c1sc(NC(=O)c2cc(OC)cc(OC)c2)c(C(=O)OC)c1C | 10% (inactive)
O=C1NC(=O)/C(=C\c2ccc(Cl)cc2Cl)S1 | 16% (inactive)
Cc1ccnc(NC(=O)c2ccc(OCC(C)C)cc2)c1 | 0% (inactive)
O=C(Cn1c(NCCO)nc2ccccc21)c1cccc(Br)c1 | 3% (inactive)

SMILES | inhibition
CC(=O)Nc1ccc2c(c1)C(=O)OC2(c1ccc(N(C)C)cc1)c1ccc(N(C)C)cc1 | 17% (inactive)
O=C(/C=C/c1ccccc1)Nc1ccc(-c2nc3cc(NC(=O)/C=C/c4ccccc4)ccc3[nH]2)cc1 | 72% (active)
O=C(NC(=S)Nc1cccc(C(F)(F)F)c1)c1ccc(-c2ccc(Cl)cc2)o1 | 10% (inactive)
CCOC(=O)c1sc(N/N=C/c2ccccc2)nc1C | 47% (inactive)
Oc1cccc(-c2nc(-c3ccccc3)c(-c3ccc(Br)cc3)[nH]2)c1 | 22% (inactive)
COc1cccc(NC(=O)Nc2nnc(-c3ccccc3F)s2)c1 | 53% (active)
O=C(Nc1ccc(Cl)c(-c2nc3ccccc3[nH]2)c1)c1cc2ccccc2o1 | 11% (inactive)
CCOc1cc(/C=C(\C#N)c2ccc([N+](=O)[O-])cc2)ccc1O | 8% (inactive)
COc1ccc(C(N)=O)cc1NC(=O)c1cccs1 | 0% (inactive)
COc1ccc(N/C(C)=C/C(=O)ONC(=O)c2ccccc2)cc1 | 5% (inactive)
COc1cc([N+](=O)[O-])ccc1NC(=O)c1cccc2ccccc12 | 26% (inactive)
COc1ccc(Cc2cnc(NC(=O)c3ccccc3Cl)s2)cc1 | 11% (inactive)
COc1ccc(/C=C(C(=O)O)/C(C)=C/C(=O)O)c(OC)c1 | 7% (inactive)
COc1ccc(C2=C(c3ccc(OC)cc3)C3(c4ccccc4)C(=O)C2(c2ccccc2)C2C(=O)N(c4ccc(Br)cc4)C(=O)C23)cc1 (stereo not drawn) | 42% (inactive)
Cc1ccc(C(=O)NC(C(=O)NC(C)(C)C)C23CC4CC(CC(C4)C2)C3)cc1 (stereo not drawn) | 16% (inactive)
Cc1nn(-c2ccccc2)c2c1C(c1ccc(O)cc1)C(C#N)=C(N)O2 (stereo not drawn) | 3% (inactive)
COc1ccc(/C=C2\SC(=S)NC2=O)c(OC)c1OC | 0% (inactive)
Cc1ccc(-c2nc3cc(Cl)cc(Cl)c3o2)cc1NC(=O)Cc1ccc(Cl)cc1 | 38% (inactive)
Cc1cc(C)c(NC(=O)COc2ccccc2[N+](=O)[O-])c(C)c1 | 5% (inactive)
CCCOC(=O)c1ccc(NC(=O)c2cccc([N+](=O)[O-])c2)cc1 | 17% (inactive)
CCCOc1ccc(C(=O)Nc2ccc3oc(-c4c(F)c(F)c(F)c(F)c4F)nc3c2)cc1 | 14% (inactive)
CCOC(=O)C1=C(C)N=c2s/c(=C\c3ccc(OCc4cccc5ccccc45)c(OC)c3)c(=O)n2C1c1ccc(OC)cc1 (stereo not drawn) | 14% (inactive)
CCOC(=O)C1=c2s/c(=C\c3ccc(O)cc3)c(=O)n2C(N)=C(C#N)C1c1ccc(O)cc1 (stereo not drawn) | 67% (active)
O=C1C(N2CCOCC2)=C/C(=N\S(=O)(=O)c2ccc(Cl)cc2)c2ccccc21 | 61% (active)
Cc1ccc(-c2cc(C(=O)N/N=C/c3ccc([N+](=O)[O-])cc3)[nH]n2)cc1 | 24% (inactive)

SMILES | inhibition
O=C1NC(=O)N(Cc2ccccc2)C(=O)/C1=C/c1ccc(-c2ccc([N+](=O)[O-])cc2)o1 | 63% (active)
Cc1ccc(OCCCNC(C)(C)C)c(C(C)(C)C)c1 | 62% (active)
COc1cc(OC)cc(C(=O)Nc2ccc3oc(-c4ccc(I)cc4)nc3c2)c1 | 16% (inactive)
COc1ccc(/C=C2/SC(=O)N(CC(=O)Nc3ccc(C)c(C)c3)C2=O)cc1OC | 22% (inactive)
O=C(Nc1ccc(Cl)cc1)Nc1ccc(-c2nc3ccccc3s2)cc1 | 17% (inactive)
COc1cccc(N2C(=O)/C(=C/c3ccc([N+](=O)[O-])cc3)SC2=S)c1 | 7% (inactive)
O=C1c2ccccc2NC(c2ccccc2O)N1Cc1ccco1 (stereo not drawn) | 5% (inactive)
COc1ccccc1CNC(=O)c1cccc(C)c1 | 2% (inactive)
CS(=O)(=O)N(CC(=O)Nc1cccc2ccccc12)c1cccc(Cl)c1 | 10% (inactive)
COc1ccc(C(NC(=O)C(C)C)c2ccc3cccnc3c2O)cc1OC (stereo not drawn) | 5% (inactive)
COc1ccc(/C=C/C(=O)NC(=S)Nc2ccc(S(=O)(=O)N=C(N)N)cc2)cc1 | 57% (active)
CCc1ccc(C=NC23CN4CN(CN(C4)C2)C3)s1 | 5% (inactive)
CCOC(=O)c1c[nH]c2ccc(Cl)cc2c1=O | 14% (inactive)
O=C(Nc1ccccc1C#Cc1ccccc1)c1ccc(-c2ccccc2)cc1 | 0% (inactive)
Cc1ncc(CO)c(/C=N/Nc2ccccc2)c1O | 13% (inactive)
O=[N+]([O-])c1ccc(/C=C/C=N/Nc2nc(N3CCOCC3)nc(N3CCOCC3)n2)cc1 | 2% (inactive)
O=c1c(N=Nc2ccc(Br)cc2)c(O)n(-c2ccccc2)c(=O)n1-c1ccccc1 | 17% (inactive)
O=C1NC(=S)N(c2ccccc2F)C(=O)/C1=C/c1ccc(-c2ccc(Cl)cc2)o1 | 14% (inactive)
O=C(Cc1cccs1)Nc1ccc(/C=C/C(=O)c2ccccc2)cc1 | 8% (inactive)
O=c1oc2ccccc2cc1-c1csc(-c2ccc(O)cc2)n1 | 43% (inactive)
CCCOc1ccc(/C=C/C(=O)Nc2ccc(S(=O)(=O)Nc3ncccn3)cc2)cc1OC | 61% (active)
CCOc1cc(C)cc2oc(=O)c(Cc3ccccc3)c(C)c12 | 46% (inactive)
NC(=O)c1ccccc1NC(=O)c1sc2ccccc2c1Cl | 0% (inactive)
